# Where “and” joins values, the source holds several entries; their conditions need not be identical. Equal values may be shown once. A number with no mark means an inactive call. Records with an inconclusive call do not appear. Entries that show only a call come without a potency. Calls of active or inactive are those of the source. Unless noted, the call rests on the fitted dose curve; in most records, active means well fitted curve in the direction sought with a large enough effect; inconclusive means small, poorly fitted or top-dose-only effect, or another doubt; inactive means no such curve, though single readings can be large; an effect the other way counts as inactive or inconclusive.
# Key:
# [1] = P-glycoprotein substrates identified in KB-8-5-11 adenocarcinoma cell line, qHTS therapeutic library screen (AID 1346987); further: nearly all actives have a fitted effect of over 65% in size; further: potency means the concentration at half of the fitted maximal effect; on activity change, negative = cytotoxicity: series mostly up to about 44 µM
# Method in brief: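 Compounds are pinned in dose-response onto KB-8-5-11 cells (500 cells/well, colchicine-free medium) and left 72 h at 37 degree C. CellTiter-Glo luminescence then yields AC50 values.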
# [2] = Natriuretic polypeptide receptor (hNpr1) antagonism - Pilot counterscreen GloSensor control cell line (AID 1347045; calls by dose curve; further: series mostly up to about 38 µM)
# Method in brief: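 Control counterscreen: luciferase cGMP-biosensor HEK293 cells (no Npr1) received compound for 30 min at room temperature after GloSensor substrate loading. Luminescence was measured before and 20 min after soluble guanylyl cyclase activation by 50 uM nitroprusside.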
# [3] = biological target: Atrial natriuretic peptide receptor 1 (Homo sapiens) (UniProt P16066); test: Natriuretic polypeptide receptor (hNpr1) antagonism - Pilot screen (AID 1347049; calls by dose curve;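 further: agonist-evoked cGMP luminescence read 20 min after hNppA addition; series mostly up to about 58 µM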)
# Sequence of Atrial natriuretic peptide receptor 1 (Homo sapiens) (P16066 whole entry, looked up): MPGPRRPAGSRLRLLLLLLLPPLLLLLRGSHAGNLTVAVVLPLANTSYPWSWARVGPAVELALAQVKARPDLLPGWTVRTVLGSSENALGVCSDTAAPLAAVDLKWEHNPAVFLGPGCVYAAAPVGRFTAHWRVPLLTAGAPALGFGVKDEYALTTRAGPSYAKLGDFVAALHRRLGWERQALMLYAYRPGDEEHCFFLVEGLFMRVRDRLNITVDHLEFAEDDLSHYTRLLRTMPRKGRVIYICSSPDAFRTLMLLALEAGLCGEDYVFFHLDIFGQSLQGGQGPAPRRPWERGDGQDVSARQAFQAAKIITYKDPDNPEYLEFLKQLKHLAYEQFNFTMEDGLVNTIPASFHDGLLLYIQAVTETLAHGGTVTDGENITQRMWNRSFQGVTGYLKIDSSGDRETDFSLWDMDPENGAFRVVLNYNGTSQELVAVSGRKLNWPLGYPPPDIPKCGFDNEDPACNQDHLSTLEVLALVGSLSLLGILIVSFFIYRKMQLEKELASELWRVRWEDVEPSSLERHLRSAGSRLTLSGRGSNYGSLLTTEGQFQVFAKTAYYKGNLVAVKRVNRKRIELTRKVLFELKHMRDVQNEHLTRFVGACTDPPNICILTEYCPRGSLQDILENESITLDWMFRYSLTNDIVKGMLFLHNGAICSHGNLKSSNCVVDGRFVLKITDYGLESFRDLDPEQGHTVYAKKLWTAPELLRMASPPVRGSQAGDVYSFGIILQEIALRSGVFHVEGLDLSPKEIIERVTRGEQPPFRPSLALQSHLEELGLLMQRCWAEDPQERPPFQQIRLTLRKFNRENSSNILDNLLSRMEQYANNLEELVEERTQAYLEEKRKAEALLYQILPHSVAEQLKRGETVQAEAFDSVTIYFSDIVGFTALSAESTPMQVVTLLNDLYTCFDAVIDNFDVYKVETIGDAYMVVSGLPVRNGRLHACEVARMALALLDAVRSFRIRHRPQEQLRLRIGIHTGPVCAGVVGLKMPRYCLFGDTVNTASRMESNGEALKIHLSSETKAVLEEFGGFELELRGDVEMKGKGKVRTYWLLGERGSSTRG
# Method in brief: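 cGMP-sensor HEK293/hNpr1 cells, 1500/well, plated overnight at 37C. 2% GloSensor reagent, 2 h RT. Compound (23 nL pin transfer) 30 min RT, baseline luminescence pre-read. 0.1 nM hNppA, 20 min RT, post-read.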
# [4] = biological target: Atrial natriuretic peptide receptor 2 (Homo sapiens) (UniProt P20594); test: Natriuretic polypeptide receptor (hNpr2) antagonism - Pilot subtype selectivity assay (AID 1347050; calls by dose curve)
# Sequence of Atrial natriuretic peptide receptor 2 (Homo sapiens) (P20594 whole entry, looked up): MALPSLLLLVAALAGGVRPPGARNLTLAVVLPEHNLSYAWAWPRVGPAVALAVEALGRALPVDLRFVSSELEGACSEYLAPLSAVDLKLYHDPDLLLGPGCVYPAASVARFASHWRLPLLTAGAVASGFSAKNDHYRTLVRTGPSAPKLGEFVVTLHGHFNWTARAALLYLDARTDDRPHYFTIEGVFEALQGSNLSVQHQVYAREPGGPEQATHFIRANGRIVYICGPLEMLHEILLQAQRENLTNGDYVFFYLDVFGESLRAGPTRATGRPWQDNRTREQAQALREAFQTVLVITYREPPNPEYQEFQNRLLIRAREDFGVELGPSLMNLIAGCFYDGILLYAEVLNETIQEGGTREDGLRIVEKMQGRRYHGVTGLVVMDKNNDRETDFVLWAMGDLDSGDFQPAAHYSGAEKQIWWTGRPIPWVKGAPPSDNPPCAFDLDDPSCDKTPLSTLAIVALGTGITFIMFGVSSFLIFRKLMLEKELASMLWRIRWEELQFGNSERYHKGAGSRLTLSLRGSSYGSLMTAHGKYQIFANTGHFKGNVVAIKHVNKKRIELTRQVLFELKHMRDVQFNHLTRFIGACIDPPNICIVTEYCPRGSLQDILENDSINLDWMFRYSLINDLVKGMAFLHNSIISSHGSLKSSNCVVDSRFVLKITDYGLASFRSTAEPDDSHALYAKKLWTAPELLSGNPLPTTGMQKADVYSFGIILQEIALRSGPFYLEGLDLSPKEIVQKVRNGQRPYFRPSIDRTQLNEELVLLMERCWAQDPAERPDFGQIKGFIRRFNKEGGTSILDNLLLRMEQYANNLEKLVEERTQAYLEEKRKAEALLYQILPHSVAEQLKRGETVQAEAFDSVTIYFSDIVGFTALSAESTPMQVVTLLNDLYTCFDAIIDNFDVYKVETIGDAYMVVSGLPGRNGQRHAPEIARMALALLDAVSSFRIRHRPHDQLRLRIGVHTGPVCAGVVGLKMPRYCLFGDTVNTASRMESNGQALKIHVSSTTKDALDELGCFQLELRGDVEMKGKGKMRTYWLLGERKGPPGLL
# Method in brief: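 Luminescence from a genetically encoded cGMP luciferase biosensor in hNpr2-expressing HEK293 cells is read before and 20 min after adding 1 nM hNppC. Test compounds, in interplate 1:5 titrations, are added 30-50 min ahead of the agonist.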
# [5] = NS1 protein of Zika virus - qHTS assay to identify small molecule inhibitors in human HEK 293 cells (AID 1347053); further: series mostly up to about 46 µM; nearly all actives have a fitted effect of over 55% in size
# Method in brief: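 Read-out is a two-antibody TR-FRET for ZIKV NS1, normalized between uninfected cells and infected cells. Compound added 1 h before MR766 infection at MOI 0.5; human HEK 293 cells incubated 24 h, 37 C.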
# [6] = biological target: T1, Tyrosine-protein phosphatase non-receptor type substrate 1 (Homo sapiens) + Leukocyte surface antigen CD47 (Homo sapiens) (UniProt P78324+Q08722); test: CD47-SIRPalpha protein protein interaction - LANCE assay qHTS validation (AID 1347057; active means well fitted curve in the direction sought with a large enough effect in the signal ratio, with a control signal flat, not every such curve was filed as active; the % refers to the signal ratio; further: series mostly up to about 38 µM)
# T1 sequence (P78324 whole entry, looked up, the tested form may be a part): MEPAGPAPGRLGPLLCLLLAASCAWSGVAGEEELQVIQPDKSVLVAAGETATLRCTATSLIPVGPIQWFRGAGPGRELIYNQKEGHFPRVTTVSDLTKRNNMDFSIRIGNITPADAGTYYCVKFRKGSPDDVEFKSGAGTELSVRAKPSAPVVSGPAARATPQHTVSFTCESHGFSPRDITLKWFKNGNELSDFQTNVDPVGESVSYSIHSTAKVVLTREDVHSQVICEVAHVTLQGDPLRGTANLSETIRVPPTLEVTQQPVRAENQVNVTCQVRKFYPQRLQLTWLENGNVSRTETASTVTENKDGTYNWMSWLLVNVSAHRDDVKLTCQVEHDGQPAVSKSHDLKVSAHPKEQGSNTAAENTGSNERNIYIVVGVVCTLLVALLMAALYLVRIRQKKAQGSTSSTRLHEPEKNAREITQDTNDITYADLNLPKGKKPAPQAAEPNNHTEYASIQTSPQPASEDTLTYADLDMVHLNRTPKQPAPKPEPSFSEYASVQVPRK
# T1 sequence (Q08722 whole entry, looked up, the tested form may be a part): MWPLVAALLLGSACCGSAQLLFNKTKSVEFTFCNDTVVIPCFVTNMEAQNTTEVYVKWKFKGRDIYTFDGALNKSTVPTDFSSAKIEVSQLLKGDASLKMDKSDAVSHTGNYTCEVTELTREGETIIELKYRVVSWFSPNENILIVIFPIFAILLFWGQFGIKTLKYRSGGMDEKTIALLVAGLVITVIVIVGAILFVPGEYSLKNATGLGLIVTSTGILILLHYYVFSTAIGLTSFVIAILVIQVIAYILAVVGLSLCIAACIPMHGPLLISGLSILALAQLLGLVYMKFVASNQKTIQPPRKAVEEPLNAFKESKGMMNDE
# Method in brief: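 Inhibition of soluble CD47/SIRPalpha ectodomain association by titrated compounds, measured as 665/615 nm time-resolved FRET ratio after sequential 30 min room-temperature incubations.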
# [7] = biological target: T1, Tyrosine-protein phosphatase non-receptor type substrate 1 (Homo sapiens) + Leukocyte surface antigen CD47 (Homo sapiens); test: CD47-SIRPalpha protein protein interaction - Alpha assay qHTS validation (AID 1347059);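 further: bead proximity luminescence from CD47 binding SIRPalpha after compound preincubation with SIRPalpha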
# Method in brief: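 SIRPalpha-biotin 25 nM + cpd, 30 min RT, dark; add CD47-His 12.5 nM, 30 min; add Ni-NTA/SAV beads 10 ug/mL, 30 min; AlphaScreen. Buffer PBS pH 7.4 + 0.05% IGEPAL CA-630. Non-biotinylated SIRPalpha as control inhibitor.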
# [8] = biological target: Parathyroid hormone/parathyroid hormone-related peptide receptor (Homo sapiens) (UniProt Q03431); test: qHTS for PTHR1 Agonists: Optimization Screen against the NCGC LOPAC library (AID 1347079);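 further: GloSensor cAMP luminescence in HEK-293 GP2 cells expressing human PTHR1 with IBMX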
# Sequence of Parathyroid hormone/parathyroid hormone-related peptide receptor (Homo sapiens) (Q03431 whole entry, looked up): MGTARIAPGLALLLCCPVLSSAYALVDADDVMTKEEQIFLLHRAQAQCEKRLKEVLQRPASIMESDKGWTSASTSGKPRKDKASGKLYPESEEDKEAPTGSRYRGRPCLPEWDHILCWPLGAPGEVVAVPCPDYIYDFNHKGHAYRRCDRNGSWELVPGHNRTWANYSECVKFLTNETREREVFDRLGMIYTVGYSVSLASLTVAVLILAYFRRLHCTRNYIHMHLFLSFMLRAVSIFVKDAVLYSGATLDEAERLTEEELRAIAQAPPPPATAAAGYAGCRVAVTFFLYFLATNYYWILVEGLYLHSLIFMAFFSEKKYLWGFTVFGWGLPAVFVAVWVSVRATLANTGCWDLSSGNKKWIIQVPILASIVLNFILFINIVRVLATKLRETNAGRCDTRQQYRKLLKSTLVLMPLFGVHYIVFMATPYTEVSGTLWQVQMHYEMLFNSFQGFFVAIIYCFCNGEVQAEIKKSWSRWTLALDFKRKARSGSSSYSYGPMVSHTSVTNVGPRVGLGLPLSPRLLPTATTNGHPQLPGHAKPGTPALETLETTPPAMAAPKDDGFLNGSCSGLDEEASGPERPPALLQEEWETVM
# Method in brief: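 HEK-293 GP2 cells, PTHR1 + GloSensor cAMP; 3000 cells/well, o/n. Luciferin + IBMX 0.5mM each (stock), 1 hr 37C. Cpd titration, 1 hr 37C. Lum after 15 min RT. Ctrl M-PTH(1-15) top 10uM.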
# [9] = qHTS for Inhibitors of the Functional Ribonucleoprotein Complex (vRNP) of Lassa (LASV) Arenavirus: LASV Primary Screen - GLuc reporter signal (AID 1347082; calls by dose curve; tested in HEK293 reporter line; further: series mostly up to about 57 µM; nearly all actives have a fitted effect of over 60% in size)
# [10] = qHTS for Inhibitors of the Functional Ribonucleoprotein Complex (vRNP) of Lassa (LASV) Arenavirus: Viability assay - alamar blue signal for LASV Primary Screen (AID 1347083; calls by dose curve; tested in HEK293 reporter line; further: series mostly up to about 57 µM; nearly all actives have a fitted effect of over 80% in size)
# [11] = qHTS for Inhibitors of the Functional Ribonucleoprotein Complex (vRNP) of Lymphocytic Choriomeningitis Arenaviruses (LCMV): Viability assay - alamar blue signal for LCMV Primary Screen (AID 1347085; calls by dose curve; tested in HEK293 reporter line; further: series mostly up to about 57 µM; nearly all actives have a fitted effect of over 80% in size)
# [12] = biological target: Nucleoprotein (Lymphocytic choriomeningitis virus (strain Armstrong)) (UniProt P09992); test: qHTS for Inhibitors of the Functional Ribonucleoprotein Complex (vRNP) of Lymphocytic Choriomeningitis Arenaviruses (LCMV): LCMV Primary Screen - GLuc reporter signal (AID 1347086; calls by dose curve; further: series mostly up to about 57 µM; nearly all actives have a fitted effect of over 70% in size)
# Sequence of Nucleoprotein (Lymphocytic choriomeningitis virus (strain Armstrong)) (P09992 whole entry, looked up): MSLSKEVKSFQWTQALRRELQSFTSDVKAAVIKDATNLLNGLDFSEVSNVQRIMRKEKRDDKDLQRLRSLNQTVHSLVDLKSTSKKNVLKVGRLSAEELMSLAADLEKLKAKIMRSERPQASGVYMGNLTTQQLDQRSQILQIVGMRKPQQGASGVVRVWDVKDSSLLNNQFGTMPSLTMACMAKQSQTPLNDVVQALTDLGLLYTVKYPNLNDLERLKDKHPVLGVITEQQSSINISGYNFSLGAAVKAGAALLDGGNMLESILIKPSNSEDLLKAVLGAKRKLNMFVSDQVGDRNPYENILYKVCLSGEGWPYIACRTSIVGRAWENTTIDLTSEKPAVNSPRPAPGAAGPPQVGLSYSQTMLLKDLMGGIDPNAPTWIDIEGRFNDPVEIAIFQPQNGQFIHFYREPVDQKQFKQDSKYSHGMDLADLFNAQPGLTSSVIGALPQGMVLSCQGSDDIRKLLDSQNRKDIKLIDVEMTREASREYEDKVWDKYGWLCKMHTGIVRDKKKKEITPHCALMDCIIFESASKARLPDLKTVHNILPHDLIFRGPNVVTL
# [13] = qHTS of pediatric cancer cell lines to identify multiple opportunities for drug repurposing: Primary screen for TC32 cells (AID 1347089); further: nearly all actives have a fitted effect of over 60% in size
# Method in brief: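 Luminescent ATP read-out (CellTiter-Glo) of metabolically active TC32 cells after 48 h exposure. Concentration-response curves came from 11-point (MIPE, 0.78 nM–46 µM) or 8-point (NPC, 0.59 nM–46 µM) primary titrations; follow-up used 11 points.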
# [14] = qHTS of pediatric cancer cell lines to identify multiple opportunities for drug repurposing: Primary screen for DAOY cells (AID 1347090); further: nearly all actives have a fitted effect of over 55% in size; further: potency means the concentration at half of the fitted maximal effect
# Method in brief: (§1)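 Viability measured as metabolically active cells via CellTiter-Glo luminescence following 48 hours of compound exposure, 11-point dilutions in confirmatory testing. 500-1,000 cells/well plated 5 hours before dosing; controls were DMSO and 2.3 µM bortezomib.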
# [15] = qHTS of pediatric cancer cell lines to identify multiple opportunities for drug repurposing: Primary screen for SJ-GBM2 cells (AID 1347091)
# Method in brief: as §1
# [16] = qHTS of pediatric cancer cell lines to identify multiple opportunities for drug repurposing: Primary screen for A673 cells (AID 1347092); further: nearly all actives have a fitted effect of over 45% in size
# Method in brief: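 Cell viability of A673 measured by CellTiter-Glo ATP luminescence after 48 hours compound exposure. Dilution series spanned 0.78 nM to 46 µM (MIPE, 11-point) or 0.59 nM to 46 µM (NPC, 8-point); bortezomib 2.3 uM positive control.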
# [17] = qHTS of pediatric cancer cell lines to identify multiple opportunities for drug repurposing: Primary screen for SK-N-MC cells (AID 1347093); further: potency means the concentration at half of the fitted maximal effect
# Method in brief: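 Metabolically active cells were quantified by ATP-dependent luminescence (CellTiter-Glo, 15 min at room temperature) following 48 h treatment. Cells had been plated at 500-1,000 per well and settled for 5 h beforehand.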
# [18] = qHTS of pediatric cancer cell lines to identify multiple opportunities for drug repurposing: Primary screen for BT-37 cells (AID 1347094); further: series mostly up to about 57 µM
# Method in brief: (§2)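 CRCs from 8- or 11-point titrations (lowest final 0.59 nM NPC, 0.78 nM MIPE). Cell viability: CellTiter-Glo after 48 h incubation, 15 min room-temperature development, luminescence imaging.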
# [19] = qHTS of pediatric cancer cell lines to identify multiple opportunities for drug repurposing: Primary screen for U-2 OS cells (AID 1347096); further: nearly all actives have a fitted effect of over 50% in size
# Method in brief: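 Viability after 48 h compound treatment at 37C, 500-1,000 cells/well, read as ATP luminescence with CellTiter-Glo. Primary screens used 11-point (MIPE, 0.78 nM-46 µM) or 8-point (NPC, 0.59 nM-46 µM) final concentrations; follow-up screens used 11-point dilutions.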
# [20] = qHTS of pediatric cancer cell lines to identify multiple opportunities for drug repurposing: Primary screen for NB-EBc1 cells (AID 1347095); further: potency means the concentration at half of the fitted maximal effect
# Method in brief: as §2
structure (smiles),measurement,setting,value
CC(C)(C)NCC(O)c1ccccc1Cl (centres undefined),Potency,[1],inactive
same,outcome,[2],inactive
same,outcome,[3],inactive
same,outcome,[4],inactive
same,outcome,[5],inactive
same,outcome,[6],inactive
same,outcome,[7],inactive
same,outcome,[8],inactive
same,Potency,[9],inactive
same,Potency,[10],inactive
same,Potency,[11],inactive
same,Potency,[12],inactive
same,Potency,[13],inactive
same,Potency,[14],inactive
same,Potency,[15],inactive
same,Potency,[16],inactive
same,Potency,[17],inactive
same,Potency,[18],inactive
CC(C)[C@H]1C(=O)N2CCC[C@H]2[C@]2(O)O[C@](NC(=O)[C@@H]3C[C@@H]4c5cccc6[nH]cc(c56)C[C@H]4N(C)C3)(C(C)C)C(=O)N12,Potency,[1],inactive
CCCCC/C=C\C/C=C\C/C=C\C/C=C\CCCC(=O)NCC(=O)O,"activity change, negative = cytotoxicity",[1],0.883% [at 5.11 µM]
same,outcome,[2],inactive
same,outcome,[3],inactive
same,outcome,[4],inactive
same,outcome,[5],inactive
same,outcome,[8],inactive
same,Potency,[9],inactive
same,Potency,[10],inactive
same,Potency,[11],inactive
same,Potency,[12],inactive
same,Potency,[13],inactive
same,Potency,[14],inactive
same,Potency,[15],inactive
same,Potency,[16],inactive
same,Potency,[18],inactive
same,Potency,[19],inactive
CC(C)C[C@H](CN)CC(=O)O,Potency,[1],inactive
same,outcome,[5],inactive
same,Potency,[9],inactive
same,Potency,[10],inactive
same,Potency,[11],inactive
same,Potency,[12],inactive
same,Potency,[13],inactive
same,Potency,[14],inactive
same,Potency,[15],inactive
same,Potency,[16],inactive
same,Potency,[17],23.5 µM (active)
same,Potency,[18],inactive
same,Potency,[20],inactive
CCCCCN(C)CCC(O)(P(=O)(O)O)P(=O)(O)O,Potency,[1],inactive
same,outcome,[5],inactive
same,outcome,[6],inactive
same,outcome,[7],inactive
same,Potency,[9],inactive
same,Potency,[10],inactive
same,Potency,[11],inactive
same,Potency,[12],inactive
COc1ccc2c(c1)C13CCCC[C@@H]1C(C2)N(C)CC3 (some centres undefined),Potency,[1],inactive
O=C(O)CCCc1ccc(N(CCCl)CCCl)cc1,Potency,[1],inactive
same,outcome,[2],inactive
same,outcome,[3],inactive
same,outcome,[4],inactive
same,outcome,[5],inactive
same,outcome,[8],inactive
same,Potency,[9],inactive
same,Potency,[10],inactive
same,Potency,[11],inactive
same,Potency,[12],inactive
same,Potency,[13],inactive
same,Potency,[14],inactive
same,Potency,[16],inactive
same,Potency,[17],20.9 µM (active)
same,Potency,[20],11.9 µM (active) and 1.05 µM (active)
O=P1(N(CCCl)CCCl)NCCCO1 (centres undefined),Potency,[1],inactive
same,outcome,[2],inactive
same,outcome,[3],inactive
same,outcome,[4],inactive
same,outcome,[5],inactive
same,outcome,[6],inactive
same,outcome,[7],inactive
same,outcome,[8],inactive
same,Potency,[9],inactive
same,Potency,[10],inactive
same,Potency,[11],inactive
same,Potency,[12],inactive
same,Potency,[13],inactive
same,Potency,[14],inactive
same,Potency,[15],inactive
same,Potency,[16],inactive
same,Potency,[17],inactive
same,Potency,[18],inactive
same,Potency,[20],inactive
same,Potency,[19],inactive
CN1CC[C@]23c4c5ccc(O)c4O[C@H]2[C@@H](O)CC[C@H]3[C@H]1C5,Potency,[1],inactive
same,outcome,[5],inactive
same,Potency,[9],inactive
same,Potency,[10],inactive
same,Potency,[11],inactive
same,Potency,[12],inactive
same,Potency,[13],inactive
same,Potency,[14],inactive
same,Potency,[15],inactive
same,Potency,[16],inactive
same,Potency,[17],inactive
same,Potency,[18],inactive
COC(=O)C(c1ccccc1)C1CCCCN1 (centres undefined),Potency,[1],inactive
O=C1Nc2ccc(Cl)cc2C(c2ccccc2)=NC1O (centres undefined),Potency,[1],inactive
O=C(Nc1ccc(Br)cc1)c1cc(Br)cc(Br)c1O,Potency,[1],4.61 µM (active)
same,outcome,[5],inactive
same,Potency,[9],inactive
same,Potency,[10],inactive
same,Potency,[11],inactive
same,Potency,[12],inactive
same,Potency,[13],inactive
same,Potency,[14],21.1 µM (active)
